Measurements taken from PubChem BioAssay (NCATS).
Several values for one entry are separate records, joined by “and”; a condition that tells them apart may be missing. Identical values can stand only once. Records with an inconclusive call do not appear. The source holds several records for some structures; these can differ, active in one and inactive in another. Activity calls are given as the source filed them. Unless noted, calls come from the whole dose curve; as a rule, active = well fitted curve in the direction sought with a large enough effect; inconclusive = small, poorly fitted or top-dose-only effect, or another doubt; inactive = no such curve, though single readings can be large; an effect the other way counts as inactive or inconclusive.

Molecular target: Cytochrome P450 2C9 (Homo sapiens) (UniProt P11712)
Sequence (P11712 whole entry, looked up): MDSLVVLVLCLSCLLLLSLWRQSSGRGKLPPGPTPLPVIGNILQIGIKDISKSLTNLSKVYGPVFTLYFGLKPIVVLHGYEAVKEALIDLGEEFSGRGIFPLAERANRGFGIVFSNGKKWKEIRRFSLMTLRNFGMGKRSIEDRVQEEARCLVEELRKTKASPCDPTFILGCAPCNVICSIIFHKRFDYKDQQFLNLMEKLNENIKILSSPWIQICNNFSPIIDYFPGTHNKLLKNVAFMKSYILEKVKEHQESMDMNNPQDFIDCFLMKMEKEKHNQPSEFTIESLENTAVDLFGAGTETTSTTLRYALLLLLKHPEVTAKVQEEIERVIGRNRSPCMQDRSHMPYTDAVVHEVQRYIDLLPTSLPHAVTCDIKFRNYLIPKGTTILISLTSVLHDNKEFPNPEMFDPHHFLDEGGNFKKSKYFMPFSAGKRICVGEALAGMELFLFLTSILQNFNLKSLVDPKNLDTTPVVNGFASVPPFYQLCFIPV
Assay: Cytochrome P450 family 2 subfamily C member 9 (CYP2C9) small molecule antagonists: luciferase biochemical (cell-free) qHTS assay (AID 1645842; active = well fitted curve in the direction sought with a large enough effect in the repeat runs; an effect the other way counts as inactive or inconclusive; note: nearly all actives have a fitted effect of over 55% in size; note: potency is the fitted concentration of half-maximal effect)
Details: P450-Glo CYP2C9 enzyme assay, luciferin luminescence; series mostly up to 57.4 µM; activity change, negative = inhibition: at the top concentration
Procedure, shortened: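 P450-Glo CYP2C9 system: proluciferin substrate with enzyme in mix containing 0.4% BSA, 10 min at room temperature, then NADPH regeneration solution added and incubated 1 h at 37C. Detection reagent stopped reaction; luminescence read after 20 min as RLU.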
% is set by controls: 0 for no effect and ±100 for the full control effect.

Compound	activity change, negative = inhibition	Potency
CN(C)CCOC1=Cc2ccccc2Sc2ccc(Cl)cc21	-10.6% (inactive)	
CCC(=O)O[C@]1(C(=O)COC)[C@@H](C)C[C@H]2[C@@H]3CCC4=CC(=O)C=C[C@]4(C)C3(F)[C@@H](O)C[C@@]21C (stereo not given in full)		24.5 µM (active)
CCCCC/C=C\C/C=C\CCCCCCCC(=O)NC(C)c1ccccc1 (stereo not given)		1.55 µM (active)
O=C(O)/C=C(\CC(=O)O)C(=O)O	7.87% (inactive)	

Molecular target: Papain (Carica papaya) (UniProt P00784)
Sequence (P00784 whole entry, looked up): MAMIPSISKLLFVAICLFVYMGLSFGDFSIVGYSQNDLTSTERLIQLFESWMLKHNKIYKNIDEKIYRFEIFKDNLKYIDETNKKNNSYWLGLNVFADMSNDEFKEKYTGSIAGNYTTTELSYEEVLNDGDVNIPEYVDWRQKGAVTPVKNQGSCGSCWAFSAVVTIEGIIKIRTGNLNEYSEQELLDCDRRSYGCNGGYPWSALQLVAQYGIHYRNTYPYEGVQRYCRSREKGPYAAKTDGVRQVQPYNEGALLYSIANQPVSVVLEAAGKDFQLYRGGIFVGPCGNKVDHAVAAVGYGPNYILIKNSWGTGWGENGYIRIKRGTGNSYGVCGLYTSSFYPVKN
Assay: Primary qHTS assay for inhibitors of the protease papain (AID 1645873);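 note: papain turnover of Z-FR-AMC read as the AMC fluorescence gain over 10 min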
Details: papain Z-FR-AMC cleavage, AMC fluorescence; series mostly up to 49.8 µM; activity change, negative = inhibition: at the top concentration

Compound	activity change, negative = inhibition
COc1cccc2c1[C@@H]1CN(CCCCn3c(=O)[nH]c4c(sc5ncc(-c6ccccc6)nc54)c3=O)C[C@@H]1CO2	-22.1% (inactive)
Clc1ccc2c(c1)N=C(N1CCNCC1)c1ccccc1N2	11.8% (inactive)
Brc1ccc([C@H]2CN3CCSC3=N2)cc1	-10.4% (inactive)
NC(N)=NCCCCN=C(N)N	1.89% (inactive)
C[N+](C)(C)CCO	3.33% (inactive)
O=C1NC(c2cccc([N+](=O)[O-])c2)=CCN1c1ccccc1O	-11.6% (inactive)
Nc1ncnc2n[nH]c(Nc3ccc(F)cc3)c12	8.37% (inactive)
O=C1NC(=O)/C(=C/c2ccc3c(c2)OC(F)(F)O3)S1	-1.89% (inactive)
N[C@@H](Cn1ccc(=O)c(O)c1)C(=O)O	12.3% (inactive)
COc1ccccc1N1CCN(CCN2C(=O)CC3(CCCC3)CC2=O)CC1	-14.1% (inactive)
Cc1nn(-c2ccccc2)c(C)c1/C=N/N1CCN(Cc2ccccc2)CC1	13.4% (inactive)
COC(=O)C1=CO[C@@H](O)[C@@H]2C(CO)=CC[C@H]12	-2.25% (inactive)
Cn1cnc2c(NCc3ccccc3)nc(NCCO)nc21	8.55% (inactive)
O=[N+]([O-])c1ccc(-c2nc(-c3ccc(F)cc3)c(-c3ccncc3)[nH]2)cc1	8.91% (inactive)
CN(C)c1cc2c(Nc3ccc4c(cnn4Cc4ccccc4)c3)ncnc2cn1	-3.69% (inactive)
CCN(CC)CCNC(=O)c1ccc(NS(C)(=O)=O)cc1	10.7% (inactive)

Test system: not listed separately
Assay: Primary qHTS for inhibitors of nuclear receptor binding SET domain protein 2 (NSD2) in an isogenic RCH-ACV NSD2 p.E1099K mutant (9B) (AID 1645876); note: nearly all actives have a fitted effect of over 70% in size; note: potency is the fitted concentration of half-maximal effect
Details: RCH-ACV (leukaemia line) NSD2 E1099K (9B) viability, CellTiter-Glo, 72 h; series mostly up to 44.9 µM; activity change, negative = viability loss: at the top concentration

Compound	activity change, negative = viability loss	Potency	outcome
C[C@H]1C[C@@H]2[C@H]([C@@H](O)C[C@@]3(C)[C@H]2CC[C@]3(O)C(=O)CO)[C@@]2(C)C=CC(=O)C=C12	-26.3% (inactive)		
O=C(O)Cn1c(=O)n(Cc2ccc(Br)cc2F)c(=O)c2ccc(Cl)cc21	-9.88% (inactive)		
O=C(OCCN1CCOCC1)c1cccnc1Nc1cccc(C(F)(F)F)c1	-16.5% (inactive)		
c1ccc2c(c1)CCc1ccccc1N2	-7.34% (inactive)		
Brc1ccc([C@H]2CN3CCSC3=N2)cc1	-20.3% (inactive)		
CC(C)N(CCC(=O)c1ccc2ccccc2c1)Cc1ccccc1		6.61 µM (active) and 8.2 µM (active)	
CC(C)(C)c1ccc(O)c(O)c1		2.17 µM (active)	
CCCCC(CC)CNC(=O)CC(C)OC(=O)CCC(=O)O (stereo not given)	-0.708% (inactive)		
Cc1cccc(N(C)C(=S)Oc2ccc3c(c2)CCC3)c1	-15.7% (inactive)		
CN1CCCN=C1/C=C/c1cccs1		inactive	
CCOC(=O)c1cc(=O)c2c(OCC(COc3cccc4oc(C(=O)OCC)cc(=O)c34)OC(=O)[C@@H](N)CCCCN)cccc2o1	9.89% (inactive)		
CN1CCC(=C2c3ccccc3CCc3cccnc32)CC1	-0.91% (inactive)		
O=C1NC(c2cccc([N+](=O)[O-])c2)=CCN1c1ccccc1O	-10.6% [at 17.3 µM] (inactive)		
CCCCOCCOC(=O)c1cccnc1	9.57% (inactive)		
CCCCCCCCCCCCCCCC[n+]1ccccc1		0.376 µM (active)	
CC[C@@]1(O)C(=O)OCc2c1cc1n(c2=O)Cc2c-1nc1ccccc1c2/C=N/OC(C)(C)C	-96% (inactive)		
N[C@@H](Cn1ccc(=O)c(O)c1)C(=O)O	-1.02% [at 4.96 µM] (inactive)		
CC(NN)c1ccccc1 (stereo not given)	7.52% [at 17.3 µM] (inactive)		
COc1ccccc1N1CCN(CCN2C(=O)CC3(CCCC3)CC2=O)CC1	-4.43% (inactive)		
CCOC(=O)C(=O)CCc1ccccc1	9.25% (inactive)		
O=[N+]([O-])c1ccc(-c2nc(-c3ccc(F)cc3)c(-c3ccncc3)[nH]2)cc1		inactive and 18.4 µM (active)	
Cc1ccc(O)cc1			inactive
CN1CC(=O)N2[C@H](c3ccc4c(c3)OCO4)c3[nH]c4ccccc4c3C[C@@H]2C1=O		inactive	
CN(C)c1cc2c(Nc3ccc4c(cnn4Cc4ccccc4)c3)ncnc2cn1		23 µM (active)	
CCC1=C[C@@H]2CN(C1)Cc1c([nH]c3ccccc13)[C@@](C(=O)OC)(c1cc3c(cc1OC)N(C)[C@H]1[C@@](O)(C(=O)OC)[C@H](OC(C)=O)[C@]4(CC)C=CCN5CC[C@]31[C@@H]54)C2		2.1 nM (active) and 162 nM (active)	
